Compound activity: PubChem, The Scripps Research Institute Molecular Screening Center
DAX1 inh-1 = DAX1 (NR0B1) inhibition, primary screen | HEK293T StAR-luciferase reporter, SF-1/DAX-1 repression relief | inhibition, % at 6.8 µM | hit rate 1.1% among 370,000;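 active = inhibition above the mean over all tested compounds plus 3 SD, cut at about 3.6% in these data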;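 also: higher inhibition means more luminescence from relief of DAX-1 repression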
DAX1 inh-2 = NR0B1 (DAX1) inhibition | P51843 | inhibition, % at 6.75 µM | hit rate 0.99% among 340,000 | AID 504766 | HEK293 Gal4-DAX1 luciferase reporter, luminescence;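 active = inhibition above the mean over all tested compounds plus 3 SD, cut at about 4.2% in these data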;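 also: inhibition shows as a rise in luminescence from relieved DAX1 repression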
Target sequence (P51843 207-470 limits assumed): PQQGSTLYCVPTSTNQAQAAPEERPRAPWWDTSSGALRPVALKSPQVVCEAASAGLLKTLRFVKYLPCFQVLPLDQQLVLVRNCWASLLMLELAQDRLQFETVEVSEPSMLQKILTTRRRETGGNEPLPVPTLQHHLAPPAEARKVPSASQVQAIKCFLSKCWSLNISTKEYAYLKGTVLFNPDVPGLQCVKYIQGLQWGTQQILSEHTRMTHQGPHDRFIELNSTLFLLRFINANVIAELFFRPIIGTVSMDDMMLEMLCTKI
hgDAF-12 ag = activates the H. glycines DAF-12 receptor ligand-binding domain | HEK293 GAL4-hgDAF12 UAS-luciferase reporter, agonist luminescence; normalized to butyrate control | activation, % at 6.8 µM | hit rate 1.8% among 370,000;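 active = activation above a cutoff set at the mean of all screened compounds plus 3 SD, cut at about 10% in these data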
hcDAF12 agonist = H. contortus DAF-12 activation, primary screen; HEK293 hcDAF-12 lit1-tk-luc reporter, luminescence; 0% DMSO, 100% Δ7-dafachronic acid; activation, % at 6.8 µM; hit rate 1.4% among 370,000; AID 652067;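 active = activation above the mean of all tested compounds plus 3 SD, cut at about 5.5% in these data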
ssDAF12 agonist = activators of S. stercoralis DAF-12 nuclear receptor; hit rate 1% among 370,000; activation, % at 6.8 µM; HEK293 ssDAF-12/GRIP1 lit1-tk-luc reporter, luminescence; % of 3 µM dafachronic acid response;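 active = activation above the mean over all tested compounds plus 3 SD, cut at about 0.9% in these data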
DAX1 conf = confirmation of human DAX1 (NR0B1) inhibitors; shares compounds with DAX1 inh-1; HEK293T StAR-promoter luciferase reporter, SF-1/DAX-1 repression; inhibition, % at 6.8 µM; hit rate 87% among 2,400; AID 652134;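 active = inhibition above the average of every tested compound plus 3 SD, cut at about 3.8% in these data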;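 also: active compounds raise luminescence by relieving repression of the StAR reporter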
SF1 mutant ctr = nonselective inhibitor or artifact in SF-1 mutant DAX1 counter-screen; shares compounds with DAX1 inh-1; inhibition, % at 6.8 µM; hit rate 78% among 2,400; HEK293 StAR-luciferase, SF-1 AF2 mutant, luminescence; AID 652136;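 active = inhibition above the mean of all tested compounds plus 3 SD, cut at about 3% in these data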
A number is an active result; n = inactive; x = no result given. Hits are enriched below; roughly 4.1% of the tested compounds scored in any of these assays.

SMILES	DAX1 inh-1	DAX1 inh-2	hgDAF-12 ag	hcDAF12 agonist	ssDAF12 agonist	DAX1 conf	SF1 mutant ctr
CCCN1CCc2c(sc(NC(=O)CCS(=O)(=O)c3ccccc3)c2C(=O)OC)C1	7.3	n	n	n	n	7.9	4.7
O=C(COc1ccccc1Br)NC(=O)NC1CCCC1	4.9	n	n	n	n	7.3	4.3
O=C(Nc1ccc2nc3n(c(=O)c2c1)CCCCC3)c1ccccn1	4.8	n	13	n	n	9.1	4.7
CCc1nnc(NC(=O)c2ccc(OC)cc2OC)s1	6.8	n	12	6.1	n	13	5.7
Cc1ccc2c(c1)N(CCCC(=O)NCc1cccs1)C(=O)CO2	n	x	n	n	n	x	x
CCCn1cnc2cc(NCc3ccccn3)ccc21	5.0	n	n	n	n	3.8	n
CC(=O)c1cc(-c2ccccc2)n(CC(=O)NCc2ccccc2Cl)c1C	n	x	n	n	n	x	x
O=C(NCCc1ccc(F)cc1)c1ccc2c(=O)n3c(nc2c1)CCC3	6.3	n	n	n	n	n	3.4
CCCc1ccc(-c2cc(NC(=O)Cc3c(C)[nH]c4ccccc34)ccc2Nc2cccnc2)cc1	n	x	n	n	n	x	x
COc1ccc(-c2ccnc3c(Br)c(C)nn23)cc1	4.8	n	n	n	n	n	n
CC1CC(=O)c2cnc(Nc3cccc(C(F)(F)F)c3)nc2C1 (configuration not stated)	n	n	n	n	n	x	x
CCc1ccc(NC(=O)C(=O)c2ccccc2NC(C)=O)cc1	9.1	n	n	n	n	12.3	7.0
C(=NNc1ccc2ccccc2n1)c1ccccn1	4.8	x	11.4	5.9	n	n	n
Cc1cccc(NC(=O)c2ccc3c(=O)n4c(nc3c2)CCCCC4)n1	7.0	n	n	n	n	6.2	n
CC(=O)Nc1nc2cc3c(cc2s1)OCCO3	5.8	n	11	n	1.3	12	6.0
Cc1nc(Nc2ccccc2)sc1C(=O)c1ccccc1	n	x	n	n	n	x	x
O=C(OC12CCCN(C1)/C(=C/c1ccc(Cl)cc1)C2)C1CCCC1 (configuration not stated)	n	x	n	n	n	x	x
O=C(Nc1cccc(O)c1)c1noc2c1CCc1ccccc1-2	7.0	n	n	6.3	n	16	6.3
CC(=O)c1cccc(NC(=O)NC2CCCCC2)c1	x	n	x	x	x	x	x
Cc1cccc(-c2noc(CCC(=O)N3CCN(c4cc(C)ccc4C)CC3)n2)c1	6.3	n	n	n	n	6.0	3.9
C/C(CC(=O)NCc1ccccc1)=N\NC(N)=S	n	n	n	n	n	x	x
C#CCN1CC(N2CCN(CCO)CC2)CS1(=O)=O (configuration not stated)	n	x	n	n	n	x	x
O=C(N/N=C\c1ccccn1)c1cccc(C(=O)N/N=C\c2ccccn2)n1	n	n	n	n	n	x	x
CSc1ccc(CC(=O)N2CCC(n3nccc3NC(=O)C3CC3)CC2)cc1	6.0	n	12.3	n	n	n	n
CCCn1c2ccccc2c2cc(C(=O)O)ccc21	n	n	n	n	n	x	x
SMILES	DAX1 inh-1	DAX1 inh-2	hgDAF-12 ag	hcDAF12 agonist	ssDAF12 agonist	DAX1 conf	SF1 mutant ctr
CCOc1ccc(NC(=O)c2cc(OC)nc3ccccc23)cc1	n	n	n	n	n	x	x
C=CC[C@]12C[C@@]3(O[C@H](c4ccc(C(F)(F)F)cc4)N=C3C[C@H](c3ccc(OC)cc3)[C@H]1C)N(Cc1ccncc1)C2=O	n	x	n	n	n	x	x
CCOC(=O)[C@]12CCCCC/C=C\1N(Cc1ccc(OC)cc1)C(=O)[C@H]2CC(=O)NCCCOC	5.2	x	n	n	n	n	n
CCN(CC)c1ccc(S(=O)(=O)N2CCOCC2)cc1NC(=O)COC(=O)c1cccnc1SC	5.3	n	n	n	n	n	n
O=C(c1ccco1)N(Cc1cccnc1)C(c1ccccc1)c1nc2ccccc2[nH]1 (configuration not stated)	6.0	x	n	n	n	3.8	3.1
Cc1ccc(NC(=O)CN2C(=O)NC(C)(c3ccc4c(c3)OCO4)C2=O)cc1 (configuration not stated)	n	n	n	n	n	x	x
CC(=O)c1c(C)[nH]c(C(=O)Nc2ccccc2C)c1C	x	x	n	n	n	x	x
COCCCNC(=O)C[C@H]1C[C@@]2(C(=O)OC)C(=C[C@H](COCc3ccccc3)O[C@@H]2C)N(CCC2=CCCCC2)C1=O	n	x	n	n	n	x	x
O=C(NCC1(N2CCCCC2)CCCCC1)c1cccc(NS(=O)(=O)c2ccccc2)c1	6.9	n	n	n	n	8.3	4.1
C[C@@H]1CN([C@H](C)CO)C(=O)CCCn2nncc2CO[C@@H]1CN(C)S(=O)(=O)c1ccc2c(c1)OCCCO2	4.8	n	n	n	n	n	n
COC(=O)[C@]12CCCCC=C1N(Cc1ccc(OC)cc1)C(=O)[C@@H]2CC(=O)NCc1ccc(C)o1	n	x	n	n	n	x	x
CN(C(=O)c1cccc(NC(=O)Cc2ccc(NC(=O)C3CCN(C(=O)C4CC4)CC3)cc2)c1)C1CCC1	5.0	n	n	n	n	n	n
COc1ccc(-c2cc3nc4n(c(=O)c3s2)CCC4)cc1	6.6	n	n	n	n	7.3	n
COC(=O)N=Nc1c(O)[nH]c2ccc(Br)cc12	n	n	n	n	n	x	x
COC(=O)c1cc2c(c3c4ccccc4n(S(=O)(=O)c4ccccc4)c13)C(=O)N(Cc1ccc(N(C)C)cc1)C2	n	x	n	n	n	x	x
CCOc1ncccc1C(=O)NCC(c1ccccc1)N(C)C (configuration not stated)	5.1	n	n	n	n	8.1	4.0
Clc1ccc2nc(CSc3nncn3-c3ccccc3)cn2c1	n	n	n	n	n	x	x
COC(=O)[C@]12CCCCC=C1N(Cc1ccc(OC)cc1)C(=O)[C@@H]2CC(=O)N1CCN(C(=O)c2ccco2)CC1	n	x	n	n	n	x	x
COC(=O)[C@]12C[C@H](CC(=O)N3CCOCC3)C(=O)N(Cc3ccccc3)C1=C[C@H](C(C)(C)C)O[C@@H]2C	n	x	n	n	n	x	x
CCOC(=O)N1CCN(C(=O)C[C@H]2C[C@@]3(C(=O)OC)C(=C[C@H](COCc4ccccc4)O[C@@H]3C)N(Cc3ccco3)C2=O)CC1	n	x	n	n	n	x	x
CCOc1ccc(NS(=O)(=O)c2ccc(C(=O)NCC3(N4CCCCC4)CCCCC3)cc2)cc1	4.5	n	n	n	n	11.4	3.5
C=CC[C@@]1(c2ccccc2)Oc2ccccc2-c2nc3ccccc3nc21	n	x	n	n	n	x	x
COc1cc2cc(C(c3nnnn3C3CCCC3)N3CCc4ccccc43)c(=O)[nH]c2cc1OC (configuration not stated)	x	n	x	x	x	x	x
O=C(CSc1nnc(NC(=O)c2ccccc2F)s1)NCc1ccc(F)cc1	6.8	n	n	n	n	9.2	3.7
CCOC(=O)c1csc(NC(=O)C2CCCN(S(=O)(=O)c3ccccc3)C2)n1 (configuration not stated)	n	x	n	n	n	x	x
C[C@H](O)[C@@H]1CN2CCc3c([nH]c4c(-c5ccc6c(c5)OCO6)cccc34)[C@@H]2C[C@@H]1N(C)C(=S)NCCc1ccccc1	n	x	n	n	n	x	x
